# The whole screen tested about 5,500 compounds, of which about 2,000 (36%) were called active. Not shown: some 18% with an inconclusive outcome. This is one part of the list. Unmarked numbers belong to inactive results. No stated cut-off is given here; in the data, active means normalized growth mostly below about 0.91 (no sharp cut-off); inconclusive means no clear call, values can overlap the other calls; inactive means mostly above about 0.92.
# Experiment: chemical genetic growth profiling, strain panel (AID 1159580);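 further: tested at 20 µM; growth read once vehicle control cultures reached saturation at 30 °C; 1 = growth at the plate median or of vehicle wells; lower values mean less growth of the strain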
# Conditions: S. cerevisiae deletion strains, growth OD
smiles,measurement,setting,value
CCC(C)c1ccccc1NC(=O)c1cc2cccc([N+](=O)[O-])c2[nH]1 (stereo unspecified),normalized growth,"locus YAR019C, strain CDC15, active compounds read low",0.932
same,normalized growth,"locus YBL105C, strain PKC1, active compounds read low",0.914
same,normalized growth,"locus YBR135W, strain CKS1, active compounds read low",0.912
same,normalized growth,"locus YBR136W, strain MEC1, active compounds read low",0.923
same,normalized growth,"locus YBR160W, strain CDC28, active compounds read low",0.924
same,normalized growth,"locus YDL017W, strain CDC7, active compounds read low",0.928
same,normalized growth,"locus YDL028C, strain MPS1, active compounds read low",0.92
same,normalized growth,"locus YDL101C, strain DUN1, active compounds read low",0.949
same,normalized growth,"locus YDL108W, strain KIN28, active compounds read low",0.921
same,normalized growth,"locus YDL132W, strain cdc53, active compounds read low",0.896
same,normalized growth,"locus YDL214C, strain PRR2, active compounds read low",0.904
same,normalized growth,"locus YDR052C, strain DBF4, active compounds read low",0.965
same,normalized growth,"locus YDR054C, strain cdc34, active compounds read low",0.957
same,normalized growth,"locus YDR226W, strain ADK1, active compounds read low",0.936
same,normalized growth,"locus YDR477W, strain SNF1, active compounds read low",0.792
same,normalized growth,"locus YER123W, strain YCK3, active compounds read low",0.851
same,normalized growth,"locus YER133W, strain GLC7, active compounds read low",0.893
same,normalized growth,"locus YFL009W, strain cdc4, active compounds read low",0.906
same,normalized growth,"locus YFL029C, strain CAK1, active compounds read low",0.925
same,normalized growth,"locus YFR003C, strain YPI1, active compounds read low",0.93
same,normalized growth,"locus YFR019W, strain FAB1, active compounds read low",0.978
same,normalized growth,"locus YFR028C, strain CDC14, active compounds read low",0.967
same,normalized growth,"locus YGR040W, strain KSS1, active compounds read low",0.826
same,normalized growth,"locus YGR052W, strain FMP48, active compounds read low",0.867
same,normalized growth,"locus YGR092W, strain DBF2, active compounds read low",0.7
same,normalized growth,"locus YHR030C, strain SLT2, active compounds read low",0.543 (active)
same,normalized growth,"locus YHR079C, strain IRE1, active compounds read low",0.219 (active)
same,normalized growth,"locus YHR082C, strain KSP1, active compounds read low",0.905
same,normalized growth,"locus YHR205W, strain SCH9, active compounds read low",0.964
same,normalized growth,"locus YIL147C, strain SLN1, active compounds read low",0.916
same,normalized growth,"locus YJL095W, strain BCK1, active compounds read low",0.266 (active)
same,normalized growth,"locus YJL128C, strain PBS2, active compounds read low",0.994
same,normalized growth,"locus YJL157C, strain FAR1, active compounds read low",0.884
same,normalized growth,"locus YJR016C, strain ILV3, active compounds read low",0.911
same,normalized growth,"locus YJR066W, strain TOR1 (second series), active compounds read low",0.905
same,normalized growth,"locus YJR066W, strain TOR1, active compounds read low",0.767
same,normalized growth,"locus YKL048C, strain ELM1, active compounds read low",0.912
same,normalized growth,"locus YKL067W, strain YNK1, active compounds read low",0.897
same,normalized growth,"locus YKL101W, strain HSL1, active compounds read low",0.83
same,normalized growth,"locus YKL193C, strain SDS22, active compounds read low",0.92
same,normalized growth,"locus YKL203C, strain TOR2, active compounds read low",0.783
same,normalized growth,"locus YLR113W, strain HOG1, active compounds read low",0.656 (active)
same,normalized growth,"locus YLR133W, strain CKI1, active compounds read low",0.902
same,normalized growth,"locus YLR403W, strain SFP1, active compounds read low",0.859
same,normalized growth,"locus YML070W, strain DAK1, active compounds read low",0.846
same,normalized growth,"locus YMR001C, strain CDC5, active compounds read low",0.917
same,normalized growth,"locus YMR205C, strain PFK2 (second series), active compounds read low",0.894
same,normalized growth,"locus YMR277W, strain FCP1, active compounds read low",0.921
same,normalized growth,"locus YNL006W, strain LST8, active compounds read low",0.915
same,normalized growth,"locus YNL020C, strain ARK1, active compounds read low",0.905
same,normalized growth,"locus YNL161W, strain CBK1, active compounds read low",0.924
same,normalized growth,"locus YNL183C, strain NPR1, active compounds read low",0.774
same,normalized growth,"locus YNL207W, strain RIO2, active compounds read low",0.905
same,normalized growth,"locus YNL222W, strain SSU72, active compounds read low",0.917
same,normalized growth,"locus YNL307C, strain MCK1 (second series), active compounds read low",0.826
same,normalized growth,"locus YOL078W, strain AVO1, active compounds read low",0.924
same,normalized growth,"locus YOL136C, strain PFK27, active compounds read low",0.869
same,normalized growth,"locus YOR061W, strain CKA2, active compounds read low",0.818
same,normalized growth,"locus YOR119C, strain RIO1, active compounds read low",0.805
same,normalized growth,"locus YOR231W, strain MKK1, active compounds read low",0.631
same,normalized growth,"locus YOR329C, strain SCD5, active compounds read low",0.917
same,normalized growth,"locus YPL031C, strain PHO85, active compounds read low",0.832
same,normalized growth,"locus YPL153C, strain RAD53, active compounds read low",0.723
same,normalized growth,"locus YPL204W, strain HRR25, active compounds read low",0.834
same,normalized growth,"locus YPL209C, strain IPL1, active compounds read low",0.921
same,normalized growth,"locus YPL256C, strain CLN2, active compounds read low",0.785 (active)
same,normalized growth,"locus YPR025C, strain CCL1, active compounds read low",0.919
same,normalized growth,"locus YPR106W, strain ISR1, active compounds read low",0.958
same,normalized growth,"locus YPR111W, strain DBF20, active compounds read low",0.99
same,normalized growth,"strain NNK1, active compounds read low",0.945
same,normalized growth,"strain TSCII, active compounds read low",0.911

# Reference: PubChem BioAssay AID1159580 (chemical genetic matrix, 2015)
